Compound activity: PubChem, National Center for Advancing Translational Sciences (NCATS)
VP16 counter: inhibits Gal4-VP16 luciferase reporter, ROR gamma counter-screen; 310,000 compounds, 3.5% hits; Potency, µM (top dose mostly 53.6 µM), for the others: at the highest dose activity, negative = inhibition, hits mostly inhibitors; Drosophila S2 Gal4-VP16 UAS-luciferase, luminescence, 20 h;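 further: Gal4-VP16 expression switched on by copper sulfate through the metallothionein promoter; nearly all actives have a fitted effect of over 50% in size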
TDP1 inh: blocks human tyrosyl-DNA phosphodiesterase 1 | Q9NUW8 | recombinant TDP1, AlphaScreen DNA substrate cleavage | Potency, µM (top dose mostly 130 µM), without a hit: at the highest dose activity change, negative = inhibition, hits mostly inhibitors | 350,000 compounds, 0.28% hits; further: nearly all actives have a fitted effect of over 40% in size
Target sequence (Q9NUW8 whole entry, looked up): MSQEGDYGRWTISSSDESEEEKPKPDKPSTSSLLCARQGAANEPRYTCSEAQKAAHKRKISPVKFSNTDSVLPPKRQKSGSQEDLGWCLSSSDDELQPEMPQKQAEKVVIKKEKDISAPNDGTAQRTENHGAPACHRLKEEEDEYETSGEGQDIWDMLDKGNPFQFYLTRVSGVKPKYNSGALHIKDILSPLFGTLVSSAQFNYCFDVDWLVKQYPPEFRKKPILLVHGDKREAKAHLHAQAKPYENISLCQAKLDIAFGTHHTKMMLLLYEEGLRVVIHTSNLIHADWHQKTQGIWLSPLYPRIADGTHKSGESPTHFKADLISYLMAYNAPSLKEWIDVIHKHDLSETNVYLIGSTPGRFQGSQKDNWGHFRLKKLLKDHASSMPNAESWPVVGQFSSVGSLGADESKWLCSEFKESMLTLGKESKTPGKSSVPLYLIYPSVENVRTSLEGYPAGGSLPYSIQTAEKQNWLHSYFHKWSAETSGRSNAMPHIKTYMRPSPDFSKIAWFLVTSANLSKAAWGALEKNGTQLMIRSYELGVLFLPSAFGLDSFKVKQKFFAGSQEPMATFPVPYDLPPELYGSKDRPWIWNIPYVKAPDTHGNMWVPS
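Recombinant human Tdp1 (E. coli-expressed, 1 nM final) preincubated with compounds 15 min at room temperature, then 5'-biotin/3'-phosphotyrosine-FITC DNA substrate (15 nM final) added for 5 min. AlphaScreen beads (10 ug/ml final) added 10 min; cleavage lowers signal.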
RORg inh: inhibitors of mouse ROR gamma transcriptional activity | 310,000 compounds, 5.4% hits | AID 2551 | P51450 | Potency, µM (titrated, usually from 53.6 µM), without a hit: top-dose activity change, negative = inhibition, actives largely listed as inhibitors | Drosophila S2 Gal4-RORgamma UAS-luciferase reporter, 20 h; further: nearly all actives have a fitted effect of over 60% in size
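ROR gamma transcriptional activity was tracked as Gal4-UAS luciferase output in stably transfected Drosophila Schneider cells, with compound added 1 hr before 700 uM copper sulfate induction and a 20 hr ambient-temperature incubation.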
DT40 TDP1 no CPT: qHTS for Inhibitors of human tyrosyl-DNA phosphodiesterase 1 (TDP1): qHTS in cells in absence of CPT | DT40 Tdp1-/- hTDP1 cells, no CPT, ATP luminescence, 48 h | Potency, µM (titrated, usually from 46.2 µM), for the others: top-dose activity change, negative = growth inhibition, actives largely listed as inhibitors | 420,000 compounds, 15% hits | AID 686978, 2013; further: nearly all actives have a fitted effect of over 55% in size
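Chicken DT40 Tdp1-/- cells stably complemented with human TDP1 were seeded at 400 cells/well with DMSO in place of 20 nM camptothecin. After compound pinning, cells grew at least 48 hr at 37 °C; viability read by CellTiter-Glo luminescence.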
TDP1 cell CPT: DT40-hTDP1 cell growth loss with CPT; chicken DT40 Tdp1-/-;hTDP1 cells + 20 nM CPT, ATP luminescence, 48 h; Potency, µM (highest dose often 46.2 µM), inactives show top-dose activity change, negative = growth inhibition, actives largely listed as inhibitors; 420,000 compounds, 12% hits; AID 686979; further: nearly all actives have a fitted effect of over 55% in size
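Chicken DT40 Tdp1-/- cells complemented with human TDP1, 400 cells/well, exposed to compounds plus 20 nM camptothecin for at least 48 h at 37 C; viability read as ATP content by CellTiter-Glo luminescence.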
* = called active by the depositor; ? = inconclusive; . = no result shown; ! = a repeat was not active; [ ] = another dose, or the depositor's remark. In the library only some 19% were active in any assay of this set; here they are far more common. The call rests on the fitted dose curve; in most records, active means well fitted curve in the direction sought with a large enough effect; inconclusive means small, poorly fitted or top-dose-only effect, or another doubt; inactive means no such curve, though single readings can be large; an effect the other way counts as inactive or inconclusive. On the % scale 0 is the no-effect control and ±100 the full control effect; potency means the concentration at half of the fitted maximal effect.

SMILES	VP16 counter	TDP1 inh	RORg inh	DT40 TDP1 no CPT	TDP1 cell CPT
Cn1c(O)c(C=NCCCNC2CCCCC2)c(=O)n(C)c1=O	-0.4%	5.9%[56.1 µM]	-20.7%	7.5%	4.5%
CCN(CC)c1ccc(N=Cc2c(O)n(-c3ccc(OC)cc3)c(=O)[nH]c2=O)cc1	10.1%	-0.7%	-6.7%	?	?
O=C(c1ccc(-c2ccccc2)c(F)c1)C1CCCN(CCO)C1 (centres undefined)	3.6%	7.4%	1.7%	?	?
S=C(N1CCCCCC1)N1CC1	.	.	.	-7.0%	2.4%
CCCCCC(=O)N[C@@H](c1ccccc1)[C@@H](O)C(=O)O[C@H]1C[C@@]2(O)[C@@H](OC(=O)c3ccccc3)C3[C@](C)(C(=O)[C@H](O)C(=C1C)C2(C)C)[C@@H](OC1OCC(O)C(O)C1O)C[C@H]1OC[C@@]31OC(C)=O (some centres undefined)	-24.8%	.	-15.3%	0.581µM*	1.16µM*
CN(Cc1ccccc1)Cc1ccccc1OC(=O)N(C)C	-0.9%	1.0%	1.41µM*	-15.4%	-1.1%
Cc1cccc(-n2c(O)c(/C=C3/C(c4ccccc4)=Nc4ccccc43)c(=O)[nH]c2=O)c1	?	.	0.8%	2.31µM*	2.91µM*
Cc1onc(-c2ccccc2Cl)c1C(=O)OCC(=O)c1ccc2c(c1)OCCO2	-4.1%	4.2%	?	14.6µM*	?
COc1nnc(-c2ccc(N3CCCCC3)c(NC(=O)c3ccccc3)c2)c2ccccc12	.	5.3%	.	14.6µM*	?
COc1ccc(N2CCN(C(=O)c3cc(=O)[nH]c4ccccc34)CC2)cc1	-2.5%	6.5%	?	?	5.3%
O=C1NC(=S)NC(=O)C1=Cc1ccc(Br)s1	6.31µM*	9.8%	20µM*	9.2µM*	10.3µM*
Cc1[nH]c2ccccc2c1CCCNC1CCCCC1	?	2.4%	-22.7%	18.4µM*	?
NCCCCN=C(N)N	5.7%	8.0%[56.1 µM]	-0.1%	6.68µM*!	8.41µM*!
C[C@H]1COc2cccc(N3CCN(C)CC3)c2S(=O)(=O)N1	.	.	.	-7.8%	-9.8%
COc1ccc(C)cc1NC(=O)c1c(C)nn(Cc2ccccc2)c1Cl	-10.3%	-7.0%	?	?	5.1%
CC(C)CCCn1c(O)c(/C=C2/C=CC=N2)c(=O)[nH]c1=O	1.6%	5.5%	?	5.17µM*	5.8µM*
Cc1ccc(C(C)C)c(OCC(=O)N2CCN(Cc3nc4cc([N+](=O)[O-])ccc4n3C)CC2)c1	-22.1%	4.7%	33.9%	-3.5%	1.2%
Cc1cccc(C)c1OCC(=O)Nc1ccc(Cl)cc1C(=O)c1ccccc1	.	-1.3%[12.3 µM]	.	-10.5%	7.7%
Cc1ccc(-c2nc(CN3C(=O)CN=C(c4ccccc4)c4ccccc43)c(C)o2)cc1	.	8.6%	.	18.4µM*	?
O=C(Cc1ccccc1)OCCN1CCOCC1	-1.7%	2.8%	1.3%	?	-4.0%
CC(=NCCCN1CCOCC1)c1c(O)n(Cc2ccccc2)c(=O)[nH]c1=O	-14.1%	4.1%	16.6%	-9.4%	0.1%
C=CC[C@@H](CC(=O)N[C@@H](CO)Cc1ccccc1)C(=O)NCCOC(=O)[C@@H](CC=C)Cc1ccc(F)cc1	.	0.0%	.	-3.0%	8.0%
CCCN(CC#CCOc1ccc(OC)cc1)CCC	1.9%	0.0%	0.4%	?	-21.8%
COC1=C(C)C(=O)c2c(c(COC(N)=O)c3n2C[C@@H]2[C@@H]3N2C)C1=O (some centres undefined)	.	.	.	0.0251µM*	0.1µM*
COC(=O)C1=C(c2cccc(OC)c2OC)C[C@@H]2CC[C@H]1N2C(=O)NCCCOC(C)C	.	.	.	0.3%	-5.0%
SMILES	VP16 counter	TDP1 inh	RORg inh	DT40 TDP1 no CPT	TDP1 cell CPT
Cc1ccc2c(Cl)cc(Cl)c(OCC(=O)N(C(C)C)C(C)C)c2n1	1.0%	0.0%	6.31µM*	18.4µM*	16.4µM*
O=C(CCc1ccccc1)N1Cc2cc(N3CCOCC3)ccc2-n2nncc2C1	.	.	.	-8.4%	-29.1%
O=c1c2ccccc2[nH]c(=S)n1-c1ccc(Br)cc1	1.41µM*	5.4%	0.891µM*	-17.1%	-13.6%
COc1ccc(Nc2cc(C)c3cc(NC(=O)c4ccccc4Cl)ccc3n2)cc1	.	7.5%	.	9.2µM*	20.6µM*
CCOc1cc2c(cc1OCC)-n1cccc1C(c1cccc([N+](=O)[O-])c1)NC2 (centres undefined)	-5.0%	.	13.5%	18.4µM*	23.1µM*
CC([C@H](O)c1ccccc1)N(C)C (some centres undefined)	9.3%	-7.3%[56.1 µM]	-25.5%	.	.
CCN1C[C@]2(COC)[C@H](O)C[C@H](OC)[C@@]34[C@@H]5C[C@@]6(O)[C@H](OC(=O)c7ccccc7)[C@@H]5[C@@](OC(C)=O)([C@@H]([C@H](OC)[C@H]23)[C@@H]14)[C@@H](O)[C@@H]6OC	.	.	.	-7.6%	-8.9%
c1ccc(C2CC3CC4(CCCC4)N2O3)cc1 (centres undefined)	-4.3%	1.0%	-16.4%	-6.1%	-0.5%
COc1ccc(CNC(=O)Cn2c(=O)oc3cc(S(=O)(=O)N4CCCC4)ccc32)cc1	5.4%	4.2%	4.9%	?	18.4µM*
COc1cc2c(cc1OC)-c1c(OC)c(OC)c(OC)c3ccnc(c13)C2=O	-3.7%	0.0%	-16.0%	3.66µM*	4.11µM*
C[C@@H](Cc1ccc(OCC(=O)O)cc1)NC[C@H](O)c1cccc(Cl)c1	2.6%	10.7%	11.3%	-14.7%	0.6%
CCOC(=O)[C@]12Cc3c(cc(OC)c(OC)c3OC)[C@H]1N(CCC(=O)OC)C(=O)c1ccccc12	.	.	.	16.4µM*	18.4µM*
Cc1ccc(Cn2c(SCc3ccc(C(=O)NC4CCCC4)cc3)nc3ccncc32)cc1	.	7.6%	.	16.4µM*	?
COC(=O)C(O)(c1ccc(NC(=O)c2cccs2)cc1)C(F)(F)F (centres undefined)	16.6%	0.0%	?	?	-14.5%
COC(=O)C1=C(c2cccc(C#N)c2)C[C@@H]2CC[C@H]1N2C(=O)NCc1cccc2ccccc12	.	-0.2%	.	-28.8%	?
CC(=O)N1c2ccc(S(=O)(=O)NCC3CCC(C(=O)Nc4cc(C)cc(C)c4)CC3)cc2CC1C (centres undefined)	.	5.1%	.	16.4µM*	20.6µM*
C=C1C(=O)OC2CC3(C)OC3CCC(C)=CC(OC(C)=O)C12 (centres undefined)	.	.	.	2.59µM*	2.31µM*
N#CN=C1SCCN1Cc1ccc(Cl)nc1	1.4%	25.9%	18.0%	.	.
Cc1ccc(/C(CSc2nccn2-c2ncc(C(F)(F)F)cc2Cl)=N\O)cc1	?	3.2%	?	18.4µM*	?
Cc1ccc(C)c(N2CCN(C(=O)CCS(=O)(=O)c3ccc4c(c3)oc(=O)n4C)CC2)c1	-2.8%	3.7%	3.5%	14.6µM*!	16.4µM*
CCN1CCN(S(=O)(=O)c2ccc(Cl)c(C(=O)N(CC)CC(=O)Nc3ccc(OC)cc3)c2)CC1	-14.2%	-4.6%	5.62µM*	0.2%	-23.1%
C=CCOCC1CO1 (centres undefined)	-3.6%	9.9%	18.2%	.	.
